Test results as given in PubChem BioAssay (NCATS).
Results filed as inconclusive are left out. Active and inactive are the calls of the source. The call rests on the fitted dose curve; in most records, active means well fitted inhibition curve with a large enough effect; inconclusive means small, poorly fitted or top-dose-only effect; inactive means flat fitted curve, though single readings scatter.

Experiments:
[1] = qHTS profiling for inhibitors of Plasmodium falciparum proliferation (AID 504749);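 further: 0% = DMSO vehicle and full inhibition = artemisinin control; nearly all actives have a fitted effect of over 60% in size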; details: P. falciparum in erythrocytes, SYBR Green DNA, 72 h, at 28.7 µM (top of the series)
Outline: (§1)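 Each compound contacts P. falciparum-infected red blood cells for 72 h at 37 C; lysis buffer (Tris, EDTA, saponin, Triton X, SYBR Green I) is added and fluorescence measured next morning; values normalized to controls.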

3D7 = experiment: as above; details: P. falciparum in erythrocytes, SYBR Green DNA, 72 h; series mostly up to 28.7 µM
Outline: as §1

7G8 = experiment: as above; details: P. falciparum in erythrocytes, SYBR Green DNA, 72 h; series mostly up to 28.7 µM
Outline: as §1

AA1029 = experiment: as above; details: P. falciparum in erythrocytes, SYBR Green DNA, 72 h; series mostly up to 28.7 µM
Outline: as §1

AS120 = experiment: as above; details: P. falciparum in erythrocytes, SYBR Green DNA, 72 h; series mostly up to 28.7 µM
Outline: as §1

ATS189 = experiment: as above; details: P. falciparum in erythrocytes, SYBR Green DNA, 72 h; series mostly up to 28.7 µM
Outline: as §1

ATS95 = experiment: as above; details: P. falciparum in erythrocytes, SYBR Green DNA, 72 h; series mostly up to 28.7 µM
Outline: as §1

C2A = experiment: as above; details: P. falciparum in erythrocytes, SYBR Green DNA, 72 h; series mostly up to 28.7 µM
Outline: as §1

CP185 = experiment: as above; details: P. falciparum in erythrocytes, SYBR Green DNA, 72 h; series mostly up to 28.7 µM
Outline: as §1

CP191 = experiment: as above; details: P. falciparum in erythrocytes, SYBR Green DNA, 72 h; series mostly up to 28.7 µM
Outline: as §1

CP192 = experiment: as above; details: P. falciparum in erythrocytes, SYBR Green DNA, 72 h; series mostly up to 28.7 µM
Outline: as §1

O=c1[nH]c2cc(C(F)(F)F)c(N3CCOCC3)cc2n(CP(=O)(O)O)c1=O
inactive: activity, negative = inhibition ([1]; parasite line A) 11.3% | activity, negative = inhibition ([1]; parasite line B) -0.254% | Potency (3D7) | Potency (7G8) | Potency (AA1029) | Potency (AS120) | Potency (ATS189) | Potency (ATS95) | Potency (C2A) | Potency (CP185) | outcome (CP191) | outcome (CP192)

COc1ccccc1Oc1c(NS(=O)(=O)c2ccc(C(C)(C)C)cc2)nc(-c2ncccn2)nc1OCCO
inactive: activity, negative = inhibition ([1]; parasite line A) -4.92% | activity, negative = inhibition ([1]; parasite line B) -14.6% | Potency (3D7) | Potency (7G8) | Potency (AA1029) | Potency (AS120) | Potency (ATS189) | Potency (ATS95) | Potency (C2A) | Potency (CP185) | outcome (CP191) | outcome (CP192)

COC(=O)c1ccccc1C(=O)c1ccc(OCCN2CCCCC2)cc1
inactive: activity, negative = inhibition ([1]; parasite line A) 9.58% | activity, negative = inhibition ([1]; parasite line B) 5.94% | Potency (3D7) | Potency (7G8) | Potency (AA1029) | Potency (AS120) | Potency (ATS189) | Potency (ATS95) | Potency (C2A) | Potency (CP185) | outcome (CP191) | outcome (CP192)

Cc1cccc(C(=O)O)c1O
inactive: activity, negative = inhibition ([1]; parasite line A) 14.5% | activity, negative = inhibition ([1]; parasite line B) 2.46% | Potency (3D7) | Potency (7G8) | Potency (AA1029) | Potency (AS120) | Potency (ATS189) | Potency (ATS95) | Potency (C2A) | Potency (CP185) | outcome (CP191) | outcome (CP192)

O=C(CN1CCNCC1)NC1CCCCC1
inactive: activity, negative = inhibition ([1]; parasite line A) 3.68% | activity, negative = inhibition ([1]; parasite line B) 4.23% | Potency (3D7) | Potency (7G8) | Potency (AA1029) | Potency (AS120) | Potency (ATS189) | Potency (ATS95) | Potency (C2A) | Potency (CP185) | outcome (CP191) | outcome (CP192)

O=C(O)c1ccccc1OP(=O)(O)O
inactive: activity, negative = inhibition ([1]; parasite line A) 4.92% | activity, negative = inhibition ([1]; parasite line B) 6.75% | Potency (3D7) | Potency (7G8) | Potency (AA1029) | Potency (AS120) | Potency (ATS189) | Potency (ATS95) | Potency (C2A) | Potency (CP185) | outcome (CP191) | outcome (CP192)

COc1ccccc1OC(=O)Oc1ccccc1OC
inactive: activity, negative = inhibition ([1]; parasite line A) -1.25% | activity, negative = inhibition ([1]; parasite line B) 5.57% | Potency (3D7) | Potency (7G8) | Potency (AA1029) | Potency (AS120) | Potency (ATS189) | Potency (ATS95) | Potency (C2A) | Potency (CP185) | outcome (CP191) | outcome (CP192)

NCC1CCC(C(=O)Oc2ccc(CCC(=O)O)cc2)CC1 (stereo unspecified)
inactive: activity, negative = inhibition ([1]; parasite line A) -0.969% | activity, negative = inhibition ([1]; parasite line B) 4.31% | Potency (3D7) | Potency (7G8) | Potency (AA1029) | Potency (AS120) | Potency (ATS189) | Potency (ATS95) | Potency (C2A) | Potency (CP185) | outcome (CP191) | outcome (CP192)

CN1CCCN=C1COC(=O)C(O)(c1ccccc1)C1CCCCC1 (stereo unspecified)
inactive: activity, negative = inhibition ([1]; parasite line A) 2.78% | activity, negative = inhibition ([1]; parasite line B) -4.74% | Potency (3D7) | Potency (7G8) | Potency (AA1029) | Potency (AS120) | Potency (ATS189) | Potency (ATS95) | Potency (C2A) | Potency (CP185) | outcome (CP191) | outcome (CP192)

CCN(CC)C(=O)c1cccc(C)c1
inactive: activity, negative = inhibition ([1]; parasite line A) 7.82% | activity, negative = inhibition ([1]; parasite line B) 6.22% | Potency (3D7) | Potency (7G8) | Potency (AA1029) | Potency (AS120) | Potency (ATS189) | Potency (ATS95) | Potency (C2A) | Potency (CP185) | outcome (CP191) | outcome (CP192)

c1ccc2[nH]ccc2c1
inactive: activity, negative = inhibition ([1]; parasite line A) 15.1% | activity, negative = inhibition ([1]; parasite line B) 19.4% | Potency (3D7) | Potency (7G8) | Potency (AA1029) | Potency (AS120) | Potency (ATS189) | Potency (ATS95) | Potency (C2A) | Potency (CP185) | outcome (CP191) | outcome (CP192)

NNc1nnc(NN)c2ccccc12
inactive: activity, negative = inhibition ([1]; parasite line A) 11.4% | activity, negative = inhibition ([1]; parasite line B) 18.1% | Potency (3D7) | Potency (7G8) | Potency (AA1029) | Potency (AS120) | Potency (ATS189) | Potency (ATS95) | Potency (C2A) | Potency (CP185) | outcome (CP191) | outcome (CP192)

Nc1ccncc1N
inactive: activity, negative = inhibition ([1]; parasite line A) 9.9% | activity, negative = inhibition ([1]; parasite line B) 5.99% | Potency (3D7) | Potency (7G8) | Potency (AA1029) | Potency (AS120) | Potency (ATS189) | Potency (ATS95) | Potency (C2A) | Potency (CP185) | outcome (CP191) | outcome (CP192)

Cc1ccc(S(=O)(=O)NC(=O)NC2CCCCC2)cc1
inactive: activity, negative = inhibition ([1]; parasite line A) -9.84% | activity, negative = inhibition ([1]; parasite line B) 5.26% | Potency (3D7) | Potency (7G8) | Potency (AA1029) | Potency (AS120) | Potency (ATS189) | Potency (ATS95) | Potency (C2A) | Potency (CP185) | outcome (CP191) | outcome (CP192)

CC(=O)NCc1c(I)c(NC(C)=O)c(I)c(C(=O)O)c1I
inactive: activity, negative = inhibition ([1]; parasite line A) 10.9% | activity, negative = inhibition ([1]; parasite line B) 6.96% | Potency (3D7) | Potency (7G8) | Potency (AA1029) | Potency (AS120) | Potency (ATS189) | Potency (ATS95) | Potency (C2A) | Potency (CP185) | outcome (CP191) | outcome (CP192)

CCOC(N)=O
inactive: activity, negative = inhibition ([1]; parasite line A) 8.86% | activity, negative = inhibition ([1]; parasite line B) 9.69% | Potency (3D7) | Potency (7G8) | Potency (AA1029) | Potency (AS120) | Potency (ATS189) | Potency (ATS95) | Potency (C2A) | Potency (CP185) | outcome (CP191) | outcome (CP192)

O=C(O)c1ccc[n+]([O-])c1
inactive: activity, negative = inhibition ([1]; parasite line A) -4.83% | activity, negative = inhibition ([1]; parasite line B) 10.2% | Potency (3D7) | Potency (7G8) | Potency (AA1029) | Potency (AS120) | Potency (ATS189) | Potency (ATS95) | Potency (C2A) | Potency (CP185) | outcome (CP191) | outcome (CP192)

COc1ccc(C(=O)NCc2ccc(OCCN(C)C)cc2)cc1OC
inactive: activity, negative = inhibition ([1]; parasite line A) -0.299% | activity, negative = inhibition ([1]; parasite line B) -0.981% | Potency (3D7) | Potency (7G8) | Potency (AA1029) | Potency (AS120) | Potency (ATS189) | Potency (ATS95) | Potency (C2A) | Potency (CP185) | outcome (CP191) | outcome (CP192)
